Laboratory results reported in PubChem BioAssay AID743060 (The Scripps Research Institute Molecular Screening Center, 2013).
Several values for one entry are separate records, joined by “and”; a condition that tells them apart may be missing. Equal values may be shown once.

Experiment: T. brucei methionyl-tRNA synthetase enzyme inhibition – biochemical, radioactivity, round 1, late-stage follow-up (AID 743060)
Conditions: purified enzyme, radiolabel aminoacylation, scintillation, 2 h; at 10 µM; stronger effect = higher value

| SMILES | inhibition |
| --- | --- |
| O=C(NCc1nc2ccccc2[nH]1)C1=C[C@H](c2ccc3c(c2)OCO3)C[C@H](OCCCCO)O1 | 79.4% |
| O=C(NCCc1nc2ccccc2[nH]1)c1ccc(Cl)cc1Cl | 94.9% |
| COc1ccccc1NC(=O)CSc1nnc2c(n1)[nH]c1ccc(C)cc12 | 14.5% |
| Cc1[nH]c2ccc(Br)cc2c(=O)c1CN1CCCCCC1 | 86.6% |
| O=C(CC(=O)Nc1cccc(Cl)c1)NN=Cc1ccccc1 | 81.1% |
| O=C(Cn1cc(C(=O)c2ccccc2)c2ccccc21)Nc1cccc(C(F)(F)F)c1 | 65.9% |
| O=C(C[C@H]1C(=O)N(Cc2ccccc2)C[C@@H]1c1ccc(Br)cc1)Nc1ccc(Br)cc1 | 94.4% |
| O=C(Nc1ccc(F)c(Cl)c1)C1CC(=O)n2c(nc3ccccc32)N1 (stereo not given) | 90.3% and 93.6% |
| O=C(Cn1cnc2ccccc21)Nc1cccc([N+](=O)[O-])c1 | 91.9% |
| CC(C)OCCCN1CC(=O)N2C(c3cccc([N+](=O)[O-])c3)c3[nH]c4ccccc4c3C[C@H]2C1=O (stereo not given in full) | 93.1% |
| CCN(C(=O)Cn1cc(C(=O)C(=O)N2CCOCC2)c2ccccc21)c1ccccc1 | -23.7% |
| CCN(CC)C(=O)C(=O)c1cn(CC(=O)Nc2cccc(C(F)(F)F)c2)c2ccccc12 | 99.5% |
| CCN(CC)C(=O)C(=O)c1cn(CC(=O)N(CC)c2ccccc2)c2ccccc12 | -7.96% |
| Cn1c(CCNC(=O)c2ccc(Cl)cc2)nc2ccccc21 | 3.39% |
| CC(=O)N(CCc1ccccc1)C1CC(=O)N(c2ccc(Br)cc2)C1=O (stereo not given) | -21.2% |
| CN(Cc1cc(Cl)cc(Cl)c1)[C@H]1C[C@H]2c3[nH]c4ccccc4c3CCN2C(=O)[C@H]1CO | 101% |
| C[C@H](O)[C@@H]1C(=O)N2CCc3c([nH]c4ccccc34)[C@@H]2C[C@@H]1N(C)Cc1ccc2c(c1)OCO2 | 80.4% |
| CCc1ccc2[nH]c3nc(SCC(=O)NCc4cccc(OC)c4)nnc3c2c1 | 0.65% |

| SMILES | inhibition |
| --- | --- |
| COc1ccc(CNC(=O)CSc2nnc3c(n2)[nH]c2ccc(F)cc23)cc1 | 89.6% |
| COc1ccccc1-n1c(SCC(=O)Nc2ccc(Cl)cc2)nc(O)c(Cc2ccccc2)c1=O | 67% |
| O=C(Cn1cc(C(=O)C(=O)N2CCOCC2)c2ccccc21)NCc1ccccc1 | 16.7% |
| O=C(NCc1nc2ccccc2[nH]1)C1=C[C@@H](c2ccc(Br)cc2)C[C@@H](OCCCCO)O1 | 99.9% |
| O=C(CSc1nnc2c(n1)[nH]c1ccc(Br)cc12)NCc1ccccc1 | 59.7% |
| O=C(NCc1nc2ccccc2[nH]1)C1=C[C@H](c2ccc(Br)cc2)C[C@H](OCCCCO)O1 | 94.3% |
| CCCCCCCCCC1NC(C(=O)O)Cc2c1[nH]c1ccccc21 (stereo not given) | 93.2% |
| O=C(Cn1cc(C(=O)C(=O)N2CCOCC2)c2ccccc21)Nc1cccc(C(F)(F)F)c1 | 100% |
| CCN(CCc1nc2ccc(C)cc2[nH]1)C(=O)c1ccc2ncccc2c1 | -5.17% |
| Cc1cccc2[nH]c(CCN(C)C(=O)c3cccc(C4CCNC4)c3)nc12 (stereo not given) | -14.3% |
| Brc1cnc2nc(SCc3nc4ccccc4[nH]3)[nH]c2c1 | 84.9% |
| COc1cccc(NC(=O)C2CC(=O)n3c(nc4ccccc43)N2)c1 (stereo not given) | 31.5% |
| COc1ccccc1NS(=O)(=O)c1cccc(NC(=O)Nc2ccccc2)c1 | 95.1% |
| COc1ccc(CCN(C(=S)Nc2ccccc2)C2CC(=O)N(c3ccc(Cl)cc3)C2=O)cc1 (stereo not given) | 99.4% |
| O=C(NCc1nc2ccccc2[nH]1)C1=C[C@@H](c2ccc(Br)cc2)C[C@@H](OCc2ccc(CO)cc2)O1 | 97.6% |
| Cc1cc2cc(C(=O)N3CCCC(c4nc5ccccc5[nH]4)C3)ccc2o1 (stereo not given) | 78.2% |
| COc1ccc(OCC(O)CNC(=O)Nc2ccc(Cl)cc2)cc1 (stereo not given) | 61.9% |
